Results from the supplement of paper PMC13380429.
Values without a mark were called inactive.

system: Vero E6 infected with SARS-CoV-2; assay: SARS-CoV-2 infection rate relative to infected DMSO; higher = more infection, active = 60 or less; conditions: 24 h

Row | SMILES | SARS-CoV-2 infection rate
1 | Cn1cc(C(F)(F)F)nc1-c1ccc(OCC(O)CNCCOc2ccc(O)c(C(N)=O)c2)cc1 (stereo not given) (10 µM) | 112%
2 | CC1CS(=O)(=O)CCN1/N=C/c1ccc([N+](=O)[O-])o1 (stereo not given) [nifurtimox] (10 µM) | 102%
3 | N=C(N)c1ccc(/C=C/c2ccc(C(=N)N)cc2O)cc1 [hydroxystilbamidine] (10 µM) | 109%
4 | CC[C@H]1CN2CC[C@H]1C[C@@H]2[C@@H](O)c1ccnc2ccc(OC)cc12 [hydroquinidine] (10 µM) | 90%
5 | Cn1nnnc1SCC1=C(C(=O)O)N2C(=O)[C@@H](NC(=O)[C@H](OC=O)c3ccccc3)[C@H]2SC1 [cefamandole-nafate] (10 µM) | 102%
6 | CS(=O)(=O)OC[C@H](O)[C@@H](O)COS(C)(=O)=O [treosulfan] (10 µM) | 118%
7 | CCOC(=O)N[C@@H]1CC[C@@H]2[C@@H](C1)C[C@H]1C(=O)O[C@H](C)[C@H]1[C@H]2/C=C/c1ccc(-c2cccc(F)c2)cn1 [vorapaxar] (10 µM) | 106%
8 | O=[N+]([O-])c1ccc2c(c1)S(=O)(=O)C=C2 [stattic] (0.833333 µM) | 100%
9 | Cc1c(C(=O)N2CCOc3ccc(-c4ccc(N)nc4)cc3C2)ccc(S(C)(=O)=O)c1F (0.833333 µM) | 110%
10 | CCN(CC)CCOc1ccc(/C(=C(\Cl)c2ccccc2)c2ccccc2)cc1 [clomifene] (0.833333 µM) | 96.5%
